Experimental data reported in PubChem BioAssay AID1159580 (chemical genetic matrix, 2015).
Several values for one entry are separate records, joined by “and”; a condition that tells them apart may be missing. Identical values can stand only once. The campaign covered roughly 5,500 compounds. About 2,000 (36%) were called active. About 18% were inconclusive and are not listed. Rule as the data show it: active = normalized growth mostly below about 0.91 (no sharp cut-off); inconclusive = no clear call, values can overlap the other calls; inactive = mostly above about 0.92. The list shows a part of the results.

Experiment: chemical genetic growth profiling, strain panel (AID 1159580);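 also: tested at 20 µM; growth read once vehicle control cultures reached saturation at 30 °C; 1 = growth at the plate median or of vehicle wells; lower values mean less growth of the strain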
Conditions: S. cerevisiae deletion strains, growth OD

Measured: normalized growth

O=C(O)c1cc(=O)c(O)c2c(O)c(O)ccc2c1
inactive: locus YAL013W, strain DEP1, stronger effect = lower value 1 | locus YAL021C, strain ccr4, stronger effect = lower value 1.02 | locus YAL026C, strain drs2, stronger effect = lower value 0.993 | locus YAL030W, strain snc1, stronger effect = lower value 1 | locus YBL061C, strain skt5, stronger effect = lower value 0.998 | locus YBR009C, strain hhf1, stronger effect = lower value 0.989 | locus YBR021W, strain FUR4, stronger effect = lower value 0.991 | locus YBR023C, strain chs3, stronger effect = lower value 1 | locus YBR171W, strain sec66, stronger effect = lower value 0.985 | locus YBR229C, strain ROT2, stronger effect = lower value 1.01 | locus YBR231C, strain swc5, stronger effect = lower value 0.988 | locus YBR279W, strain paf1, stronger effect = lower value 0.993 | locus YCL011C, strain gbp2, stronger effect = lower value 0.996 | locus YCL016C, strain dcc1, stronger effect = lower value 1 | locus YCL029C, strain bik1, stronger effect = lower value 1.02 | locus YCL061C, strain MRC1, stronger effect = lower value 0.993 | locus YCL069W, strain vba3, stronger effect = lower value 0.998 | locus YCR088W, strain abp1, stronger effect = lower value 0.99 | locus YDL005C, strain med2, stronger effect = lower value 0.997 | locus YDL035C, strain GPR1, stronger effect = lower value 1 | locus YDL040C, strain nat1, stronger effect = lower value 1.01 | locus YDL074C, strain BRE1, stronger effect = lower value 0.995 | locus YDL101C, strain DUN1, stronger effect = lower value 1.01 | locus YDL134C, strain PPH21, stronger effect = lower value 1 | locus YDL185W, strain tfp1, stronger effect = lower value 0.998 | locus YDL192W, strain arf1, stronger effect = lower value 1.01 | locus YDR001C, strain nth1, stronger effect = lower value 0.997 | locus YDR069C, strain doa4, stronger effect = lower value 0.974 | locus YDR101C, strain arx1, stronger effect = lower value 1.02 | locus YDR137W, strain rgp1, stronger effect = lower value 0.907 | locus YDR150W, strain NUM1, stronger effect = lower value 1 | locus YDR159W, strain sac3, stronger effect = lower value 0.969 | locus YDR162C, strain NBP2, stronger effect = lower value 0.979 | locus YDR195W, strain ref2 0.957 | locus YDR297W, strain sur2, stronger effect = lower value 0.997 | locus YDR318W, strain mcm21, stronger effect = lower value 1.05 | locus YDR334W, strain swr1, stronger effect = lower value 0.984 | locus YDR335W, strain msn5, stronger effect = lower value 0.996 | locus YDR388W, stronger effect = lower value 1.03 | locus YDR392W, strain spt3, stronger effect = lower value 0.997 | locus YDR502C, strain sam2, stronger effect = lower value 1.02 | locus YEL003W, strain gim4, stronger effect = lower value 0.999 | locus YEL037C, strain rad23, stronger effect = lower value 1 | locus YEL061C, strain CIN8 (second series), stronger effect = lower value 1 | locus YEL061C, strain CIN8, stronger effect = lower value 1 | locus YER015W, strain faa2, stronger effect = lower value 0.989 | locus YER016W, strain bim1, stronger effect = lower value 0.999 | locus YER110C, stronger effect = lower value 1.03 | locus YER111C, strain swi4, stronger effect = lower value 0.986 | locus YER155C, strain BEM2 (second series), stronger effect = lower value 1.01 | locus YER155C, strain BEM2, stronger effect = lower value 1.02 | locus YER167W, strain BCK2, stronger effect = lower value 1.03 | locus YFR010W, strain ubp6, stronger effect = lower value 0.986 | locus YGL078C, strain dbp3, stronger effect = lower value 1.01 | locus YGL086W, strain mad1, stronger effect = lower value 1.02 | locus YGL167C, strain pmr1, stronger effect = lower value 1 | locus YGL173C, strain kem1, stronger effect = lower value 1 | locus YGL227W, strain vid30, stronger effect = lower value 0.979 | locus YGL240W, strain doc1, stronger effect = lower value 0.994 | locus YGL248W, strain PDE1, stronger effect = lower value 1 | locus YGL253W, strain hxk2, stronger effect = lower value 0.999 | locus YGR078C, strain PAC10, stronger effect = lower value 0.969 | locus YGR135W, strain pre9, stronger effect = lower value 0.993 | locus YGR229C, strain SMI1, stronger effect = lower value 0.977 | locus YGR252W, strain gcn5, stronger effect = lower value 1.03 | locus YHR013C, strain ard1, stronger effect = lower value 0.975 | locus YHR027C, strain rpn1, stronger effect = lower value 0.998 | locus YHR030C, strain SLT2, stronger effect = lower value 1.01 and 0.987 | locus YHR079C, strain IRE1 (second series), stronger effect = lower value 1.02 | locus YHR079C, strain IRE1, stronger effect = lower value 0.99 | locus YHR094C, strain hxt1, stronger effect = lower value 1.02 | locus YHR129C, strain ARP1, stronger effect = lower value 1.01 | locus YHR142W, strain chs7, stronger effect = lower value 1.02 | locus YHR200W, strain rpn10, stronger effect = lower value 1.03 | locus YIL066C, strain RNR3, stronger effect = lower value 1.03 | locus YIL073C, strain SPO22, stronger effect = lower value 1.14 | locus YIL125W, strain kgd1, stronger effect = lower value 1.01 | locus YIR030C, strain dcg1, stronger effect = lower value 1.03 | locus YJL092W, strain hpr5, stronger effect = lower value 0.998 | locus YJL095W, strain BCK1 (second series), stronger effect = lower value 1 | locus YJL095W, strain BCK1, stronger effect = lower value 0.999 and 0.991 | locus YJL115W, strain asf1, stronger effect = lower value 0.99 | locus YJL129C, strain trk1, stronger effect = lower value 1.04 | locus YJL134W, strain LCB3, stronger effect = lower value 1 | locus YJL154C, strain vps35, stronger effect = lower value 1 | locus YJL164C, strain tpk1, stronger effect = lower value 0.985 | locus YJL166W, strain qcr8, stronger effect = lower value 1 | locus YJL168C, strain set2, stronger effect = lower value 1.01 | locus YJL187C, strain SWE1 (second series), stronger effect = lower value 0.994 | locus YJL187C, strain SWE1, stronger effect = lower value 0.995 | locus YJR043C, strain POL32, stronger effect = lower value 1.04 | locus YJR066W, strain TOR1, stronger effect = lower value 0.892
